Source: PubChem
Dicer inh = inhibitors of human Dicer processing of pre-microRNA. cat-ELCCA pre-miR-21 Dicer processing, chemiluminescence; active compounds read high. z-score at 25 µM. 47,000 tested, 6% active. AID 1347074; in the data active = z-score above about 3, passing the limit was not always enough;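 also: higher signal means more uncleaved substrate so more Dicer inhibition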
Numbers stand for hits; 0 = inactive. The entries come from a sample that favours hits as a whole.

SMILES	Dicer inh
CCOC(=O)/C(C)=N/Nc1ccc(C(F)(F)F)cc1	0
CCOc1c(Br)cc(C2C(C(=O)OC)=C(C)NC3=C2C(=O)c2ccccc23)cc1OC (configuration not stated)	0
CCOC(=O)CSc1nc2sc3c(c2c(=O)n1-c1ccc(OC)cc1)CCC3	0
CCn1c(NCc2cc(Br)ccc2O)nc2ccccc21	0
O=c1[nH]c(-c2ccccc2)nc(=S)[nH]1	0
CN(C)S(=O)(=O)N(CC(=O)Nc1ccc(F)c(F)c1)c1ccccc1	4.3
Cc1nc2ccc(Br)cc2c(=O)o1	0
CCOC(CN(C(=O)c1ccc(C)cc1)c1ccc(F)cc1)OCC	4.6
CNc1nsc(C(=O)c2ccc(Cl)cc2)c1N	0
CSc1nc(N)nc(-c2ccc(C(F)(F)F)cc2)n1	0
Cn1c(=O)c2c(nc3n(CC4CCCO4)c(-c4ccc(Cl)cc4)cn23)n(C)c1=O (configuration not stated)	0
O=[N+]([O-])/C=C/c1cccc(Oc2ccccc2)c1	0
O=C(OCCSc1sccc1[N+](=O)[O-])c1ccc(Cl)cc1	0
CCCCCNc1nc(-c2ccccc2)c2c(c1C#N)CC(C)(C)OC2	0
CC(C)[C@H](NC(=O)OCc1ccccc1)C(=O)O	0
CC12CCC(C1)C(C)(C)C2NC(=O)c1cccc([N+](=O)[O-])c1 (configuration not stated)	0
CCOC(CN(C(=O)c1ccc(C(F)(F)F)cc1)c1ccc(F)cc1)OCC	0
Cc1cc(Cl)c(OC(=O)c2ccc(Cl)cc2Cl)c(Cl)c1	0
COC(=O)CSc1nc(C)cc(Oc2ccccc2)n1	3.7
CCn1c2c(c(=O)[nH]c1=O)C(c1cccc(Cl)c1)C1=C(N2)c2ccccc2C1=O (configuration not stated)	0
O=C(O)CCc1c[nH]c2ccccc12	0
O=C(O)CCCC(=O)Nc1cccc2cccnc12	0
CC(C)Nc1nc(NCCO)nc(N2CCOCC2)n1	0
Cc1cc(OC(=O)c2ccc([N+](=O)[O-])cc2)c(Cl)c(C)c1Cl	0
O=S(=O)(NCCc1ccccn1)c1ccc2c(c1)OCCCO2	0
SMILES	Dicer inh
COC(=O)C1=C(O)c2cccc3c2N(CCC3)C1	0
CCOc1cccc(C2c3c(oc4ccccc4c3=O)C(=O)N2c2ccccn2)c1 (configuration not stated)	5.91
C=C1SC(=Nc2cccc(OC)c2)N(C(=O)c2c(-c3ccccc3Cl)noc2C)C1(C)C	0
COc1ccc(-c2csc(S(C)=O)c2C#N)cc1 (configuration not stated)	0
COc1ccc(/C=C2\C(=O)Nc3ccccc32)cc1OC1CCCC1	0
CSc1sc(C(N)=O)c2c1-c1oncc1CC2	0
Cc1cc(C(=O)NNC(=O)C(Cl)(Cl)Cl)nn1-c1c(Cl)cc(Cl)cc1Cl	0
Cc1ccc2ccc(C(Nc3ccccn3)c3ccccc3C)c(O)c2n1 (configuration not stated)	0
O=C(c1ccccc1)n1cc2c(n1)-c1ccccc1CS2	0
C=CCOC(=O)c1sc(N2C(=O)c3oc4ccc(C)cc4c(=O)c3C2c2ccc(F)cc2)nc1C (configuration not stated)	0
CNc1nsc(C(=O)c2ccc(C)cc2)c1N	0
O=C1ON(c2ccccc2)C(c2ccc3c(c2)OCO3)N1c1ccccc1 (configuration not stated)	3.21
Cc1nc(C)c(-c2ccn(C(=O)Nc3ccc(Cl)cc3)n2)s1	0
O=C(CSc1nnc2sc3ccccc3n12)N1CCN(c2ccccc2)CC1	3.69
O=C(COC(=O)c1ccc(C(O)c2ccccc2)cc1)c1ccccc1 (configuration not stated)	4
O=C(N/N=C/c1ccccc1Cl)N/N=C/c1ccccc1Cl	3.8
CC1(C)S[C@H](CNC(=O)Cc2ccccc2)N[C@H]1C(=O)O	4
Cc1nnsc1C(=O)Nc1ccc2c(c1)OCCO2	0
CCOC(=O)c1sc(SC(C)CC)c(C#N)c1-c1ccc(Cl)cc1 (configuration not stated)	0
Cc1c(Cl)cccc1N1C(=O)C2C(c3ccccc3)OC3(C(=O)c4ccccc4C3=O)C2C1=O (configuration not stated)	0
Cc1ccc(C)c(S(=O)(=O)N(C(=O)c2ccncc2)c2ccc3oc(=O)sc3c2)c1	0
Cc1ccc(C(=O)Nc2cnc3sc4ccccc4n3c2=O)cc1	0
CN(C)/C=C/C=C1\N=C(c2ccccc2)OC1=O	0
CCOc1ccc2nc(NC(=O)c3ccc([N+](=O)[O-])o3)sc2c1	0
COc1cc(OC)cc(-c2nc(-c3cc4cccc(C)c4[nH]c3=O)no2)c1	0
SMILES	Dicer inh
C\C(=N/N=C(\N=C\N(C)C)SCc1cc(F)cc2c1OCOC2)c1ccc(C)nc1	0
Cc1nnc(SCC(=O)c2ccc(F)cc2)s1	0
CN(C)/C=C/C=C/C=C/C(=O)c1ccc(Br)cc1	4.5
CCOc1cccc(=O)c2c(C)n(-c3ccc(OC)cc3)c(C)c12	0
O=c1[nH]c(SCc2ccc(Cl)cc2Cl)nc2ccccc12	3.7
COC(=O)Cn1cnc(=O)c(C#N)c1C	3.4
Cc1ccc(S(=O)(=O)NC(=O)Nc2nc(-c3ccc(C)c(Cl)c3)c(C)s2)cc1	0
COc1ccc(OC)c(S(=O)(=O)NC(=NCC(C)C)SC)c1	0
O=c1cc(-c2cc(Br)cc3c2OCOC3)oc2ccccc12	3.5
CCOc1ccc(-c2cc(C(F)(F)F)c(C#N)c(SCCC(=O)O)n2)cc1	0
Oc1ccccc1CNc1nc2c(s1)CCc1ccccc1-2	4.27
Oc1ccc(Cl)cc1C1=NN2C(C1)c1ccccc1OC2c1ccncc1 (configuration not stated)	0
CC(C)(C)S(=O)(=O)/C(C#N)=C/Nc1ccc(OC(F)(F)F)cc1	0
C[n+]1c2ccccc2nc2ccc(NC3CCCCC3N)cc21 (configuration not stated)	0
C=CCn1c(NCc2ccc(N(CC)CC)cc2)nc2ccccc21	0
CCOC(=O)/C(C#N)=C/c1cc(OC)ccc1OC	0
CCOc1ccc(C)cc1S(=O)(=O)n1cnc2cc(C)c(C)cc21	0
Cc1c(S(=O)(=O)N(C)c2ccccc2)sc2ccc(Cl)cc12	0
C=CCOC(=O)c1sc(N2C(=O)c3oc4ccccc4c(=O)c3C2c2ccccc2)nc1C (configuration not stated)	0
CC1(C)CC(=O)C2=C(C1)Nc1ccc3ccccc3c1C2c1ccc2c(c1)OCO2 (configuration not stated)	0
O=C1c2ccccc2-c2nc3cc(C(F)(F)F)ccc3nc21	0
O=C(O)c1ccccc1NC(C(=O)O)c1ccccc1 (configuration not stated)	5.48
O=C(c1cn(CCOc2ccc(Cl)cc2)c2ccccc12)C1CC1	0
Cc1ccc(-c2cc(=O)n(-c3nc4ccccc4[nH]3)[nH]2)cc1	0
CCn1c2ccccc2c2cc(CN3CCC(N4CCCCC4)CC3)ccc21	0
SMILES	Dicer inh
COc1ccc(C2C(C(=O)OC(C)(C)C)C(=O)CC(C)(O)C2C(=O)OC(C)(C)C)cc1 (configuration not stated)	0
NNC(=O)CNC(=O)COc1ccccc1	0
CSc1sc(C(=O)O)c2c1C(=O)CC(C)(C)C2	0
CN(C)c1ccc(NC(=O)c2cc3c(n(-c4ccccc4)c2=O)CC(C)(C)CC3=O)cc1	0
Cc1cc2nc(Nc3nc4ccccc4c(=O)[nH]3)nc(C)c2cc1C	0
O=C(NCC1COc2ccccc2O1)C1COc2ccccc2O1 (configuration not stated)	0
O=C(CSc1nc2ccccc2[nH]1)N1CCc2ccccc2C1	0
Cc1nc(C)c(-c2csc(Nc3ccccc3)n2)s1	5.1
CCCNC(=O)Cn1nc(C(F)(F)F)c(Br)c1C	0
CN1c2ccccc2C(C)(C)C12C=Cc1cccc([N+](=O)[O-])c1O2 (configuration not stated)	0
CCCCN1C(=O)C2(/C(=C(/O)c3ccc(C)cc3)C(=O)C(=O)N2CCCOC)c2ccccc21 (configuration not stated)	5.1
